Source: the supplement of paper PMC8371130
Where a name gives a salt, the structure may show the parent alone.

Test system: HL-1
Test: relative cell viability (CellTiter-Glo) vs DMSO control (% of DMSO control); higher = more viable cells
Summary of the method: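 In 384-well plates, 1000 HL-1 mouse atrial cardiomyocytes per well were plated with compounds at 40, 200, 1000 or 5000 nM in 0.01% DMSO. Hypoxia at 1% O2 for 48 h began one day later and was followed by 24 h of reoxygenation, with parallel plates held in normoxia. CellTiter-Glo luminescence gave cell viability relative to vehicle-treated control cells.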

[1] = oxygen condition: hypoxia 48 h (1% O2) + reoxygenation 24 h, 40 nM
[2] = oxygen condition: hypoxia 48 h (1% O2) + reoxygenation 24 h, 200 nM
[3] = oxygen condition: hypoxia 48 h (1% O2) + reoxygenation 24 h, 1000 nM
[4] = oxygen condition: hypoxia 48 h (1% O2) + reoxygenation 24 h, 5000 nM
[5] = oxygen condition: normoxia 72 h, 40 nM
[6] = oxygen condition: normoxia 72 h, 200 nM
[7] = oxygen condition: normoxia 72 h, 1000 nM
[8] = oxygen condition: normoxia 72 h, 5000 nM

Compound | relative cell viability [1] | relative cell viability [2] | relative cell viability [3] | relative cell viability [4] | relative cell viability [5] | relative cell viability [6] | relative cell viability [7] | relative cell viability [8]
CNCC(O)c1ccc(O)c(O)c1 (racemic) [DL-Adrenaline] | 100 | 97.8 | 67.7 | 15.5 | 107 | 93.8 | 63.6 | 11.8
Clc1ccc(COC(Cn2ccnc2)c2ccc(Cl)cc2Cl)cc1 (stereo unspecified) [Econazole nitrate] | 102 | 104 | 106 | 108 | 110 | 105 | 102 | 105
NCCCCCC(=O)O [Aminocaproic acid] | 102 | 102 | 106 | 107 | 106 | 103 | 110 | 112
Clc1ccc(COC(Cn2ccnc2)c2ccc(Cl)cc2Cl)c(Cl)c1 (stereo unspecified) [Miconazole] | 96.8 | 99.4 | 98.3 | 104 | 101 | 101 | 101 | 106
CNC(=C[N+](=O)[O-])NCCSCc1ccc(CN(C)C)o1 [Ranitidine] | 82.2 | 102 | 97.9 | 106 | 90.9 | 105 | 106 | 112
CCOc1nc2cccc(C(=O)OCc3oc(=O)oc3C)c2n1Cc1ccc(-c2ccccc2-c2noc(=O)[nH]2)cc1 [Azilsartan Medoxomil] | 101 | 99.2 | 116 | 116 | 93.4 | 103 | 100 | 114
Cc1cc2c(cc1S(N)(=O)=O)S(=O)(=O)CCC2 [Meticrane] | 101 | 101 | 105 | 103 | 102 | 104 | 102 | 112
Oc1cc(O)c(Cl)cn1 [Gimeracil] | 99.3 | 101 | 100 | 104 | 97.8 | 101 | 101 | 105
COC(=O)[C@H]1[C@H]2C[C@@H]3c4[nH]c5cc(OC)ccc5c4CCN3C[C@H]2C[C@@H](OC(=O)c2cc(OC)c(OC)c(OC)c2)[C@@H]1OC [Reserpine] | 112 | 106 | 107 | 110 | 102 | 103 | 103 | 113
COc1cc([C@@H]2c3cc4c(cc3[C@@H](O[C@@H]3O[C@@H]5CO[C@@H](c6cccs6)O[C@H]5[C@H](O)[C@H]3O)[C@H]3COC(=O)[C@H]23)OCO4)cc(OC)c1O [Teniposide] | 96.6 | 102 | 98.2 | 115 | 105 | 104 | 102 | 118
NC[C@H](O)c1ccc(O)c(O)c1 [Noradrenaline bitartrate monohydrate] | 105 | 104 | 104 | 111 | 98.9 | 99.7 | 113 | 109
CN(C)CCOc1ccc(/C(=C(/CCCl)c2ccccc2)c2ccccc2)cc1 [Toremifene Citrate] | 104 | 103 | 108 | 108 | 103 | 99.5 | 105 | 108
CCOC(=O)[C@H](CCc1ccccc1)N[C@H]1CCc2ccccc2N(CC(=O)O)C1=O [Benazepril hydrochloride] | 102 | 102 | 103 | 109 | 101 | 109 | 108 | 109
Nc1c2c(nc3ccccc13)CCCC2 [Tacrine HCl] | 91.7 | 89.5 | 81.2 | 20.3 | 94.1 | 82.5 | 70.4 | 26.4
CCCC(CCC)C(=O)O[C@H]1C[C@H]2CC[C@@H](C1)[N+]2(C)C [Anisotropine Methylbromide] | 104 | 101 | 93.2 | 97.8 | 96.3 | 93.7 | 84.7 | 109
CCCCCCCN(CC)CCCC(O)c1ccc(NS(C)(=O)=O)cc1 (stereo unspecified) [Ibutilide fumarate] | 103 | 95.7 | 98.8 | 92.9 | 98.3 | 97.9 | 97.3 | 97.6
COc1ccc(CC(C)NCC(O)c2ccc(O)c(NC=O)c2)cc1 (stereo unspecified) [Formoterol hemifumarate] | 100 | 98.7 | 102 | 111 | 104 | 106 | 98.9 | 106
COC(=O)C1=C(C)NC(C)=C(C(=O)OCC(C)C)C1c1ccccc1[N+](=O)[O-] (stereo unspecified) [Nisoldipine] | 106 | 104 | 107 | 110 | 99.2 | 110 | 116 | 111
CSc1ccc2c(c1)N(CCC1CCCCN1C)c1ccccc1S2 (stereo unspecified) [Thioridazine HCl] | 101 | 108 | 101 | 107 | 98.9 | 101 | 98.7 | 108
CC(=O)OCC(=O)[C@H]1CC[C@H]2[C@@H]3CCC4=CC(=O)CC[C@]4(C)[C@H]3CC[C@]12C [Deoxycorticosterone acetate] | 103 | 99.4 | 101 | 108 | 95.4 | 103 | 102 | 107
C#Cc1cccc(Nc2ncnc3cc(OCCOC)c(OCCO)cc23)c1 | 100 | 106 | 107 | 109 | 111 | 104 | 105 | 121

Compound | relative cell viability [1] | relative cell viability [2] | relative cell viability [3] | relative cell viability [4] | relative cell viability [5] | relative cell viability [6] | relative cell viability [7] | relative cell viability [8]
CC(=O)[C@H]1CC[C@H]2[C@@H]3CCC4=CC(=O)CC[C@]4(C)[C@H]3CC[C@]12C [Progesterone] | 109 | 105 | 103 | 116 | 111 | 111 | 111 | 116
COC(=O)C1=C(C#N)NC(C)=C(C(=O)OC(C)C)C1c1cccc([N+](=O)[O-])c1 (stereo unspecified) [Nilvadipine] | 107 | 105 | 96.3 | 98.7 | 98.3 | 98.1 | 102 | 108
CC1(C)S[C@@H]2[C@H](NC(=O)[C@H](NC(=O)N3CCNC3=O)c3ccccc3)C(=O)N2[C@H]1C(=O)O [Azlocillin sodium salt] | 102 | 102 | 106 | 110 | 101 | 104 | 112 | 116
CN(C)CCc1c[nH]c2ccc(C[C@H]3COC(=O)N3)cc12 [Zolmitriptan] | 105 | 104 | 104 | 110 | 108 | 104 | 102 | 102
CO[C@H]1C(=O)[C@]2(C)[C@@H](OC)C[C@H]3OC[C@@]3(OC(C)=O)[C@H]2[C@H](OC(=O)c2ccccc2)[C@]2(O)C[C@H](OC(=O)[C@H](O)[C@@H](NC(=O)OC(C)(C)C)c3ccccc3)C(C)=C1C2(C)C [Cabazitaxel] | 32.1 | 34.3 | 39.6 | 36.6 | 24.7 | 27.2 | 26.8 | 29.7
CCCC(CCC)C(=O)O [Valproic acid sodium salt] | 106 | 117 | 113 | 111 | 104 | 111 | 123 | 111
OC[C@@H](O)[C@@H](O)[C@H](O)[C@@H](O)CO [Sorbitol] | 93 | 101 | 98 | 101 | 100 | 106 | 97.9 | 97.5
CC1=C(/C=C/C(C)=C/C=C/C(C)=C\C(=O)O)C(C)(C)CCC1 [Isotretinoin] | 103 | 102 | 105 | 111 | 116 | 104 | 107 | 112
CCOc1cc(CC(=O)N[C@@H](CC(C)C)c2ccccc2N2CCCCC2)ccc1C(=O)O [Repaglinide] | 84.4 | 97.2 | 109 | 109 | 67.6 | 110 | 114 | 115
CCCCNc1cc(C(=O)O)cc(S(N)(=O)=O)c1Oc1ccccc1 [Bumetanide] | 102 | 108 | 110 | 113 | 105 | 96.8 | 112 | 118
O=C(O)Cc1cc(I)c(Oc2ccc(O)c(I)c2)c(I)c1 [Tiratricol] | 96.6 | 99.5 | 104 | 119 | 103 | 103 | 101 | 126
CN1CCN(C2=Nc3ccccc3Oc3ccc(Cl)cc32)CC1 [Loxapine Succinate] | 100 | 103 | 105 | 116 | 103 | 111 | 102 | 125
CN1CC2c3ccccc3Oc3ccc(Cl)cc3C2C1 (stereo unspecified) [Asenapine] | 105 | 104 | 108 | 106 | 111 | 101 | 103 | 111
N#CC[C@H](C1CCCC1)n1cc(-c2ncnc3[nH]ccc23)cn1 [Ruxolitinib] | 95.7 | 98.9 | 104 | 111 | 99.8 | 96.6 | 102 | 104
O=C1CN2Cc3c(ccc(Cl)c3Cl)N=C2N1 [Anagrelide HCl] | 97.6 | 98.7 | 97.5 | 108 | 99.8 | 100 | 105 | 111
CCNC(=O)CCC/C=C\C[C@@H]1[C@@H](/C=C/[C@@H](O)CCc2ccccc2)[C@H](O)C[C@@H]1O [Bimatoprost] | 104 | 107 | 108 | 105 | 104 | 101 | 105 | 107
CC(=O)[C@H]1CC[C@H]2[C@@H]3C=CC4=CC(=O)CC[C@@]4(C)[C@@H]3CC[C@]12C [Dydrogesterone] | 97.1 | 99 | 106 | 105 | 100 | 98.8 | 96.7 | 105
CCCC1O[C@@H]2C[C@H]3[C@@H]4CCC5=CC(=O)C=C[C@]5(C)[C@H]4[C@@H](O)C[C@]3(C)[C@]2(C(=O)CO)O1 (stereo partly specified) [Budesonide] | 95.2 | 102 | 91.2 | 96.5 | 90.9 | 83.5 | 95.6 | 96.4
NS(=O)(=O)c1cc2c(cc1Cl)NC(C(Cl)Cl)NS2(=O)=O (stereo unspecified) [Trichlormethiazide] | 109 | 109 | 118 | 119 | 107 | 115 | 112 | 114
CN1CCN(CCCN2c3ccccc3Sc3ccc(Cl)cc32)CC1 [Prochlorperazine Dimaleate] | 114 | 111 | 106 | 113 | 98.7 | 99.3 | 102 | 105
CC1COc2c(N3CCN(C)CC3)c(F)cc3c(=O)c(C(=O)O)cn1c23 (stereo unspecified) [Ofloxacin] | 99.3 | 99.8 | 97.8 | 108 | 98.5 | 97.3 | 62.4 | 115
